Bioassay records deposited in PubChem by National Center for Advancing Translational Sciences (NCATS).
The entries come from a sample that favours hits as a whole.
Giardia FBPA inh-1 – blocks Giardia fructose-bisphosphate aldolase activity; A8B2U2; purified Giardia FBPA; Potency, µM (titrated, usually from 59.6 µM), actives largely listed as inhibitors; actives 0.71% (n = 290,000); note: nearly all actives have a fitted effect of over 55% in size
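Giardia FBPA (40 nM reagent) was preincubated 10 min at RT with compound (up to 57.5 uM final), then substrate plus GAPDH/TPI/NAD/arsenate coupling system with diaphorase/resazurin was added; resorufin fluorescence (525/598 nm) was read after 20 min.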
CHX counter – affects cycloheximide protein synthesis inhibition readout, counter-screen; actives 12% (n = 300,000); cell reporter, cycloheximide protein synthesis inhibition counterscreen; max response, %; in the data active = max response mostly above about 13%, no sharp cut-off; inactive = mostly below about 14%; note: read at 38.3 µM for the half of the compounds with a filed dose
RE007 growth inh – less growth of the S. pombe RE007 Vpr strain | S. pombe RE007 Vpr strain, BacTiter-Glo ATP luminescence, 24 h | Potency, µM (series often up to 92.2 µM), actives largely listed as inhibitors | actives 0.21% (n = 360,000); active = well fitted falling curve with a large enough effect; inconclusive = small, poorly fitted or top-dose-only effect; inactive = no such curve, though single readings can be large or run the other way; note: nearly all actives have a fitted effect of over 50% in size
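Fission yeast RE007 carrying one integrated HIV-1 vpr copy, seeded at OD 0.01 in PMG+AL medium with 23 nL pinned compound. Grown 24 h at 30 degrees; viability read by BacTiter-Glo luminescence after 5 min.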
Shiga toxin inh – Shiga toxin inhibition; actives 9.2% (n = 290,000); AID 2315; inhibition, % at 38.7 µM; Vero cells, Shiga toxin protein synthesis inhibition reporter; in the data active = inhibition mostly above about 28%, no sharp cut-off; inactive = mostly below about 43%
LmPK inh – blocks Leishmania mexicana pyruvate kinase activity | Q27686 | purified LmPK, Kinase-Glo ATP luminescence, 1 h | Potency, µM (titrated, usually from 57.5 µM), actives largely listed as inhibitors | actives 0.37% (n = 290,000) | AID 1721
Target sequence (Q27686 whole entry, looked up): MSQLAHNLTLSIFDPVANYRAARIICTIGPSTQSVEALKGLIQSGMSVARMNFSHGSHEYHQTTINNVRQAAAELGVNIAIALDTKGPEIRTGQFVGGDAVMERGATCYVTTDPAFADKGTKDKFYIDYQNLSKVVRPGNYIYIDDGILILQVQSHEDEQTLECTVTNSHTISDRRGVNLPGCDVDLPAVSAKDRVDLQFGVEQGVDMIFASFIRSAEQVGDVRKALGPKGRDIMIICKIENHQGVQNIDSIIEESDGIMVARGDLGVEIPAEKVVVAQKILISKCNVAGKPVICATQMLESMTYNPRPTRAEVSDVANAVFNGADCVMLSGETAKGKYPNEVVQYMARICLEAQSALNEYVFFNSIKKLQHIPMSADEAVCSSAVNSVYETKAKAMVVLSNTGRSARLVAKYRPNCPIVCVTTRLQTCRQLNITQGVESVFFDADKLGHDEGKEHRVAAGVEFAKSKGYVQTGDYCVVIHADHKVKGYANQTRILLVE
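Purified LmPK (0.1 nM) converted ADP (0.1 mM) to ATP with PEP (0.5 mM) in imidazole buffer pH 7.2 with KCl and MgCl2, 1 h at room temperature. ATP was read by Kinase-Glo luminescence; data normalized to uninhibited and no-enzyme controls.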
TbPYK inhibitor – blocks Trypanosoma brucei pyruvate kinase. Q57TT1. TbPYK enzyme, Kinase-Glo Plus ATP luminescence, 45 min. Potency, µM (series often up to 76.8 µM), usual class: inhibitors. actives 0.12% (n = 410,000). AID 624173; note: nearly all actives have a fitted effect of over 50% in size
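Activity of T. brucei pyruvate kinase was followed by Kinase-Glo Plus luminescence after the enzyme reacted 45 min at room temperature with 130 uM ADP (final) and substrate. Test compounds were added before ADP at multiple concentrations.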
Giardia growth – Giardia lamblia growth inhibition | Potency, µM (doses to about 57.5 µM), usual class: inhibitors | AID 2785 | actives 5% (n = 1,500) | Giardia lamblia trophozoite growth inhibition | shares compounds with Giardia FBPA inh-1;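 note: trophozoites exposed to compound for 48 h at 37 °C; nearly all actives have a fitted effect of over 70% in size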
Mammal cell tox – mammalian cytotoxicity of Giardia aldolase inhibitor hits; shares compounds with Giardia FBPA inh-1; mammalian cell viability counter-screen, qHTS; Potency, µM (series often up to 57.5 µM), usual class: inhibitors; AID 2786; actives 4% (n = 1,500);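 note: Chinese hamster ovary cells used as mammalian cytotoxicity surrogate; viability measured as cellular ATP by luminescence; compound exposure lasted 48 h before reading; nearly all actives have a fitted effect of over 60% in size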
Giardia FBPA inh-2 – confirmation of Giardia fructose-bisphosphate aldolase inhibitors; AID 2787; purified Giardia aldolase enzyme activity, qHTS; actives 5% (n = 1,500); Potency, µM (series often up to 57.5 µM), actives largely listed as inhibitors; shares compounds with Giardia FBPA inh-1; note: nearly all actives have a fitted effect of over 45% in size
Rabbit FBPA inh – blocks rabbit muscle aldolase in Giardia aldolase selectivity test; actives 4% (n = 1,500); Rabbit muscle FBPA enzyme inhibition, selectivity counter-screen; shares compounds with Giardia FBPA inh-1; Potency, µM (series often up to 57.5 µM), actives largely listed as inhibitors; note: nearly all actives have a fitted effect of over 60% in size
GAPDH coupling – GAPDH inhibition flagged for Giardia aldolase hits | shares compounds with Giardia FBPA inh-1 | GAPDH coupling enzyme counterscreen, biochemical, qHTS | Potency, µM (titrated, usually from 57.5 µM), usual class: inhibitors | actives 6% (n = 1,500); note: nearly all actives have a fitted effect of over 55% in size
A number is an active result; - = inactive; ? = inconclusive; . = not tested or not shown; [ ] = another dose, or the depositor's remark. Unless noted, calls come from the whole dose curve; as a rule, active = well fitted curve in the direction sought with a large enough effect; inconclusive = small, poorly fitted or top-dose-only effect, or another doubt; inactive = no such curve, though single readings can be large; an effect the other way counts as inactive or inconclusive.

SMILES	Giardia FBPA inh-1	CHX counter	RE007 growth inh	Shiga toxin inh	LmPK inh	TbPYK inhibitor	Giardia growth	Mammal cell tox	Giardia FBPA inh-2	Rabbit FBPA inh	GAPDH coupling
CN1CCN(CCNC(=O)c2cnn(-c3ccc(Cl)cc3)c2C2CCN(C(=O)OC(C)(C)C)CC2)CC1	.	.	.	.	.	-	.	.	.	.	.
CCC(C)[C@H](NC(=O)[C@@H]1Cc2ccccc2CN1)C(=O)NCc1ccc(C)cc1 (stereo partly specified)	.	.	-	.	.	-	.	.	.	.	.
CCN(CC)S(=O)(=O)c1ccc(C(=O)Nc2nnc(CSC)o2)cc1	16µM	-	-	-	-	-	18µM	-	-	-	-
O=C(CN1CCCCCCC1)N/N=C/c1ccc(F)c(F)c1	-	-	-	-	-	-	.	.	.	.	.
Cc1c(C(=O)Nc2ccc(Oc3ccccc3)cc2)sc2nc3n(c(=O)c12)CCC3	-	-	-	-	-	-	.	.	.	.	.
CCN(CC)c1nc(N2CCN(CCO)CC2)nc2ccccc12	13µM	-	-	-	-	-	-	-	-	-	-
COc1ccc2[nH]c(=S)[nH]c2c1	7.1µM	-	-	-	-	-	-[10.4 µM]	-	-	-	-
O=C(NC(=O)c1cnccc1C(F)(F)F)Nc1ccccc1	-	-	-	-	-	-	.	.	.	.	.
O=C(CNCc1ccccn1)Nc1cc(C(F)(F)F)ccc1N1CCOCC1	16µM	-	?	-	-	-	?	-	-	-	-
COc1ccc2cc3cc(C(=O)NCCN4CCc5ccccc5C4)oc3nc2c1	18µM	-	?	36	-	-	-	-	-	-	-
O=C(O)c1cc(-c2ccccn2)n[nH]1	6.3µM	-	-[3.69 µM]	-	-	.	-	-	-	-	-
COC(=O)c1ccccc1NC(=O)c1noc2c1CCC2	-	-	-	-	-	-	.	.	.	.	.
COc1cc(N=c2ssnc2Cl)cc(OC)c1OC	20µM	-	-	-	-	?	-[10.4 µM]	-	-	32µM	-
COc1ccc(N(CC(=O)Nc2ccc(C)c(C)c2)S(=O)(=O)c2ccc(C)cc2)cc1OC	.	.	.	.	.	-	.	.	.	.	.
Cc1cccnc1NC(=S)NC(=O)c1cccs1	20µM	59	-	191	-	-	-[10.4 µM]	32µM	-	-	-
COc1ccc(NC(=O)c2ccc(COCC(F)(F)C(F)F)cc2)cc1OC	-	-	-	-	-	-	.	.	.	.	.
CC(C)[C@H](NC(=O)OC(C)(C)C)C(=O)N1CCC(C(=O)N[C@@H](C)C(=O)Nc2ccc(F)cc2)CC1	-	-	-	-	-	-	.	.	.	.	.
CCn1c(=O)cc(SCC(=O)NCc2ccccc2OC)c2ccccc21	.	.	.	.	.	-	.	.	.	.	.
COC(=O)CC1C(=O)NCCN1C(=S)NC(=O)c1ccccc1[N+](=O)[O-] (stereo unspecified)	7.1µM	-	-	-	-	-	-	-	-	-	-
O=C(CN1C(=O)COc2ccc(S(=O)(=O)N3CCCCCC3)cc21)N1CCN(c2ccc(Cl)cc2)CC1	.	.	.	.	.	-	.	.	.	.	.
NS(=O)(=O)c1cccc(NC(=O)COC(=O)/C(=C/c2cccs2)c2cccs2)c1	-	-	-	-	-	-	.	.	.	.	.
Cc1ccc(S(=O)(=O)CC(=O)c2cc(C)c(O)c(C)c2)cc1	-	-	-	-	-	-	.	.	.	.	.
Nn1c(C2COc3ccccc3O2)n[nH]c1=S (stereo unspecified)	6.3µM	-	-	-	-	-	-	-	?	?	?
Clc1cccc(C2CCN(Cc3nc(CC4CC4)no3)C2)c1 (stereo unspecified)	-	-	-	-	-	-	.	.	.	.	.
Cc1cccnc1NC(=S)NC(=O)c1cncc(Br)c1	10µM	35	-	91	-	-	-	-	-	-	-
O=C(Cc1c(F)cccc1Cl)Nc1ccncc1	-	-	-	-	-	-	.	.	.	.	.
CSCCC(NS(=O)(=O)c1ccccc1F)C(=O)NCCCn1nc(C)cc1C (stereo unspecified)	.	.	-	.	.	-	.	.	.	.	.
Cc1ccc(S(=O)(=O)Cc2csc(N)n2)cc1	-	-	-	-	-	-	.	.	.	.	.
